Measurements from PubChem BioAssay AID1452 (National Center for Advancing Translational Sciences (NCATS), 2008).
About 190 (0.13%) of roughly 150,000 compounds were called active. Inconclusive results (about 2%) are left out. Calls follow the shape of the dose curve; as a rule, active = well fitted inhibition curve with a large enough effect; inconclusive = small, poorly fitted or top-dose-only effect; inactive = flat fitted curve, though single readings scatter. This excerpt belongs to a sample that is enriched for actives.

molecular target: Polyunsaturated fatty acid lipoxygenase ALOX12 (Homo sapiens) (UniProt P18054); experiment: qHTS Assay for Inhibitors of 12-hLO (12-human lipoxygenase); settings: purified 12-hLO, xylenol orange hydroperoxide absorbance; series mostly up to 57.1 µM; activity change, negative = inhibition: at the top concentration; also: nearly all actives have a fitted effect of over 55% in size
Excerpt: Assay Provider: Holman, T.R., University of California, Santa Cruz Screening Center PI: Austin, C.P. Screening Center: NIH Chemical Genomics Center [NCGC] Human lipoxygenase 12hLO is a member of the closely related lipoxygenase family of enzymes which catalyze the site-specific oxidation of arachidonic acid to various hormone precursor molecules and as such is a candidate for drug development in a variety of disease areas, such as cancer and inflammation. Inhibition of 12hLO activity was screened by utilizing arachidonic acid as a substrate. The extent of hydroperoxide product formation was measured by a secondary chromogenic reaction in which xylenol orange (XO, Sigma-Aldrich, cat. number 39,818-7) reacts with the ferric ions produced from the reaction between the hydroperoxide and ferrous ions. The Fe(III)-XO complex is characterized with red-shifted absorbance at 560 nm. A purified preparation of human 12hLO was supplied by Professor Ted Holman, University of California, Santa Cruz.
Assay Protocol: Buffer: 25 mM Hepes pH 7.0, 0.01% Triton X-100. Reagents/Controls: Buffer in columns 3 and 4 as negative control (no enzyme). Substrate solution: 40 uM arachidonic acid (Sigma-Aldrich, St. Louis, MO) final concentration dispensed throughout the plate. Enzyme: 150 nM 12hLO final concentration in columns 1, 2, 5-48. Column 1 is neutral (100% activity). Column 2 contained pin-transferred titration of NDGA (nordihidroguaiaretic acid, Sigma-Aldrich, N 5023, top concentration 20 mM in DMSO, then 1:3 dilution in duplicate). (Dilution factor: 23 nL into 4 uL.) Chromogenic detection reagent (divalent iron/xylenol orange, Fe-XO): 200 uM xylenol orange plus 300 uM ferrous ammonium sulfate prepared freshly in 50 mM sulfuric acid. Assay Steps: Three uL of enzyme were dispensed to 1536-well Greiner black clear bottom plates. Compounds and controls (23 nL) were transferred via Kalypsys PinTool. The plates were incubated for 15 min at room temperature, and then 1 uL of substrate solution was added to start the reaction. After room temperature incubation for 30 minutes, 4 uL of Fe-XO solution was added to each well and the plates were incubated for 30 min. The absorbance at 405 and 573 nm were measured using ViewLux (Perkin-Elmer) High-throughput CCD imager and absorbance protocol settings. The 573-to-405 absorbance ratio was used to compute reaction progress.
% is scaled to controls: 0 for no effect and ±100 for the full control effect; potency is read from the fitted curve at half-maximal effect.

Chain of Polyunsaturated fatty acid lipoxygenase ALOX12 (Homo sapiens) (P18054 whole entry, looked up): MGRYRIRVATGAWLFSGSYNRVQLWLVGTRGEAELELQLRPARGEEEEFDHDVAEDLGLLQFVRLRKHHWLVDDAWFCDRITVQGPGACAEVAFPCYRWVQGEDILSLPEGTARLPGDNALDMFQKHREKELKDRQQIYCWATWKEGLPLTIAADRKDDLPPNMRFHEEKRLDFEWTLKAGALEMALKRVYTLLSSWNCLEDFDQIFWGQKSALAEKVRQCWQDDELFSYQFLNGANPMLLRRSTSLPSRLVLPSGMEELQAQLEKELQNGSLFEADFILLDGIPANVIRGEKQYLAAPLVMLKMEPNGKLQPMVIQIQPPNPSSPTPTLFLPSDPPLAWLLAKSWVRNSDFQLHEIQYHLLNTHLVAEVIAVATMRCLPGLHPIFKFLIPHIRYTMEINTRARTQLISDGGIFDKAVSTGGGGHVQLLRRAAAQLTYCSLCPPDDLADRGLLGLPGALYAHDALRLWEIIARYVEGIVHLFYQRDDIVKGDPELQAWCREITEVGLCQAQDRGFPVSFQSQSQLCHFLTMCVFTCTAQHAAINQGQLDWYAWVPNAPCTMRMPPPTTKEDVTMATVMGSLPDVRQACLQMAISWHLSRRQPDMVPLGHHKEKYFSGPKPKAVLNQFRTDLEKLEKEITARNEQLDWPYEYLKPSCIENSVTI

Structure (SMILES)	activity change, negative = inhibition	Potency
Cc1ccc(S(=O)(=O)N(Cc2ccc(Cl)cc2)c2ccccc2C(=O)NCc2cccnc2)cc1	1.33% (inactive)	–
COc1ccc(-c2cc(C(F)(F)F)nc(SCC(=O)Nc3ccc4c(c3)OCO4)n2)cc1OC	-2.21% (inactive)	–
Cc1nn(-c2ccccc2)c(C)c1/C=N/NC(=O)CSc1nc2ccccc2c(=O)n1-c1ccccc1	-0.304% (inactive)	–
CCOC(=O)C1=C(N)N(c2ccc(C)cc2)C2=C(C(=O)CCC2)C1c1cccs1 (stereo unspecified)	1.9% (inactive)	–
CC(=O)c1c(C)[nH]c(C(=O)OCC(=O)Nc2cc(S(=O)(=O)N3CCCCC3)ccc2C)c1C	2.06% (inactive)	–
C=CCn1c2ccccc2c2nnc(SCc3[nH]c(=O)[nH]c3C(=O)CCCCC(=O)OCC)nc21	-6.15% (inactive)	–
COC(=O)CN1C(=S)N(c2ccccc2)C(=O)C1CC(=O)Nc1ccc(Cl)cc1 (stereo unspecified)	-15.2% (inactive)	–
CNC(=O)NC(=O)C(OC(=O)c1cccc(S(=O)(=O)N2CCCCC2)c1)c1ccccc1 (stereo unspecified)	2.13% (inactive)	–
COc1ccc(C2CC(=O)Oc3ccc(C(C)(C)C)cc32)cc1 (stereo unspecified)	-4.97% [at 0.00818 µM] (inactive)	–
Cn1cccc1/C=N/NC(=O)c1ccc(OC(F)(F)C(F)F)cc1	-1.04% (inactive)	–
COc1ccc(CCNC(=O)/C(C#N)=C2\N=C(NC(=O)c3cccs3)c3ccccc32)cc1	0.415% (inactive)	–
CCS(=O)(=O)Nc1cccc(-c2cc(-c3ccccc3)c3cc(C)ccc3n2)c1	1.99% (inactive)	–
CC1=C(C/C=C(\C)CCCC(C)CCCC(C)CCCC(C)C)C(=O)c2ccccc2C1=O (stereo unspecified)	-5.67% [at 0.00818 µM] (inactive)	–
Cc1[nH]n(-c2ccccc2)c(=O)c1/C=N/NC(=O)c1ccoc1C	-1.41% (inactive)	–
Cc1c(/C=N/N2C(=O)C3C4C=CC(C4)C3C2=O)c2ccccc2n1C (stereo unspecified)	-0.415% (inactive)	–
CCOc1cc(/C=N/NC(=O)OC)ccc1OCCSc1ccc(Cl)cc1	-0.0265% (inactive)	–
O=C(Cn1cnc2ccccc21)N/N=C/c1ccco1	-2.72% (inactive)	–
COc1ccc(/C=C/C(=O)OCC(=O)Nc2cccc(Oc3ccccc3)c2)c(OC)c1	-1.67% (inactive)	–
Cc1ccc(NC(=S)Nc2ncccc2C)c(C)c1	–	17.8 µM (active)

Structure (SMILES)	activity change, negative = inhibition	Potency
COC(=O)CCCC1=CC2=CC(=O)C(C)(OC(=O)c3cccs3)C(=O)C2=CN1c1ccc(CO)cc1 (stereo unspecified)	-2.32% [at 11.4 µM] (inactive)	–
C=CC(=O)c1ccc2ccccc2c1	–	2.51 µM (active)
C=CCN(c1ccc(C(=O)Nc2cc(C)cc(C)c2)cc1)S(C)(=O)=O	-4.04% (inactive)	–
COCCNC(=O)c1ccc(N2CCC3(CC2)OCCO3)c([N+](=O)[O-])c1	3.27% (inactive)	–
COc1ccc(-c2nc3c(c4c2C[C@H](c2ccccc2)OC4)CN(C(=O)C2CC2)CC3)c(C)c1	-3.7% [at 11.4 µM] (inactive)	–
Cc1cccc([C@H]2[C@@H]3C=CC[C@@H](C)[C@@H]3C(=O)N2Cc2ccccc2)c1	-6.11% [at 0.00818 µM] (inactive)	–
COC(=O)CCCC1=CC2=C(c3ccccc3)C(=O)C(C)(OC(=O)C3CCCC3)C(=O)C2=CN1c1ccc(OC)cc1 (stereo unspecified)	-9.71% [at 11.4 µM] (inactive)	–
C=CC1=C2C=C(C3CC3)N(CC(C)C)C=C2C(=O)C(C)(OC(=O)c2ccco2)C1=O (stereo unspecified)	0.586% [at 11.4 µM] (inactive)	–
CCCCC[C@H](O)/C=C/[C@@H]1[C@@H](CC(=O)CCC(=O)O)[C@@H](O)C[C@H]1O	1.55% (inactive)	–
CCCCc1cc2c(s1)CCCC/C2=N/O	-1.86% (inactive)	–
CCCc1cc(-c2n[nH]c(=S)n2Cc2ccccc2)cs1	-10.4% (inactive)	–
Cc1ccc(-c2cc(C(=O)NCc3cn(C)nc3C)c3cc(Br)ccc3n2)cc1	2.04% (inactive)	–
Cc1ccnc(N2CCC(C(=O)NC3CCCCCC3)CC2)n1	-2.17% (inactive)	–
COc1cccc(C(=O)Nc2cc3c(cc2Br)OCCCO3)c1	-0.158% (inactive)	–
CCCCOc1ccc(C(=O)N/C(=C/C=C/c2ccccc2)C(=O)N2CCOCC2)cc1	-1.06% (inactive)	–
N#C/C(=C/c1ccc(N2CCCCC2)o1)C(=O)NCCc1c[nH]c2ccccc12	-7.08% (inactive)	–
COc1ccc(-c2c(C)cc3oc(=O)cc(-c4ccccc4)c3c2C)cc1OC	-1.07% [at 0.00818 µM] (inactive)	–
CCOC(=O)c1c(NC(=O)C2(C)Cc3ccccc3C(=O)O2)sc2c1CCCC2 (stereo unspecified)	15.1% (inactive)	–
COc1cc(CCC(=O)OCC(=O)Nc2cccc(S(N)(=O)=O)c2)cc(OC)c1OC	3.81% (inactive)	–

Structure (SMILES)	activity change, negative = inhibition	Potency
Cc1ccnc(-n2sc3ccccc3c2=O)n1	–	12.6 µM (active)
CC(=O)CCC(=O)c1ccc2ccccc2c1	-1.87% (inactive)	–
O=C(CN1C(=O)c2cccc3cccc(c23)C1=O)N1CCCCC1	-0.677% (inactive)	–
COc1cccc(CC(=O)N2CCc3nc(COc4ccccc4)c4c(c3C2)CO[C@@H](C)C4)c1	-2.68% [at 11.4 µM] (inactive)	–
CCCCS(=O)(=O)N1C2=NC(C(=O)OC)=C(C(=O)OC)[C@@H]3N(Cc4ccccc4)c4ccccc4[C@]23C[C@H]1C(=O)OC	2.88% [at 11.4 µM] (inactive)	–
Brc1ccc(C2=NCCC(c3ccccc3)O2)cc1 (stereo unspecified)	0.263% [at 0.00818 µM] (inactive)	–
CCc1nnc(NC(=O)/C=C/c2ccc(C)o2)s1	-2.76% (inactive)	–
NC(=O)c1ccccc1N=Cc1ccc2ccccc2c1	-0.382% (inactive)	–
Cc1ccc(S(=O)(=O)Nc2nc(C)cc(N/N=C/c3ccc(O)cc3)n2)cc1	-3.75% (inactive)	–
C=CC1=C2C=C(C3CC3)N(C(CO)CO)C=C2C(=O)C(C)(OC(=O)c2ccco2)C1=O (stereo unspecified)	3.57% [at 11.4 µM] (inactive)	–
CC(=O)c1c(N2CCN(c3ccc(F)cc3)CC2)nc(=S)n(-c2ccccc2)c1C	-1.83% (inactive)	–
CCOC(=O)N1CCN(C(=O)C2CCN(Cc3ccc(OC)cc3OC)CC2)CC1	-2.84% (inactive)	–
CCCCCCCC[C@@H](O)/C=C/C=C/C=C\[C@@H](O)CCCC(=O)O	-1.41% (inactive)	–
CCOC(=O)c1c(NC(=O)Cn2nc(C(F)(F)F)cc2C)sc2c1CCC2	0.245% (inactive)	–
CN(C(=O)CSc1nnc(-c2n[nH]c3ccccc23)o1)c1ccccc1	-2.11% (inactive)	–
NC(=O)C[C@@H]1NC(=O)CNC(=O)c2cc([N+](=O)[O-])cc(I)c2NCCC(C(N)=O)NC1=O (stereo partly specified)	-10.2% (inactive)	–
CC/C=C\C/C=C\C/C=C\C/C=C\C/C=C\C/C=C\CCC(=O)NC(C)C(=O)O (stereo unspecified)	-0.133% (inactive)	–
CC(NC(=O)CCC(=O)N1CCN(S(=O)(=O)c2ccc(Cl)cc2)CC1)c1ccccc1 (stereo unspecified)	-1.88% (inactive)	–
